Bioassay records deposited in PubChem by National Center for Advancing Translational Sciences (NCATS).
A selection: hits, their analogues and other compounds. The true share with any hit is near 11%.
PNC assembly inh = perinucleolar compartment assembly inhibition; PC3M PTB-GFP, PNC prevalence imaging, 16 h; stronger effect = lower value; activity change (PNC), negative = inhibition, % at 10 µM; 140,000 tested, 3.1% active;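 active means readout at or below -70, meaning at least 70% loss of cells showing the perinucleolar compartment, a nuclear body marking cancer cells; inconclusive means readout between -30 and a set limit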;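 further: plate controls were DMSO wells for no effect and camptothecin positive control wells for full effect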
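PC3M cells stably expressing PTB-GFP, 750–1000 cells/well, treated 16 h at 37 °C with compound (23 nl of library stock), in duplicate. After paraformaldehyde fixation and Hoechst stain, imaged at 20x; PNC prevalence scored by image analysis.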
IMPase inh = membrane-permeable compound that blocks inositol monophosphatase; CHO-M1 cells, IP1 accumulation, HTRF TR-FRET ratio; P97697; inhibition (IP1 accumulation), % at 46.1 µM; 120,000 tested, under 10 active; AID 901; active means well fitted curve in the direction sought with a large enough effect in the signal ratio, not every such curve was filed as active; inconclusive means small, poorly fitted or top-dose-only effect, or a change in a side signal; inactive means no such curve, though single readings can be large or run the other way; the % refers to the signal ratio;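 further: cells stimulated with carbachol in lithium chloride buffer; plate controls were DMSO basal wells for no effect and reference inhibitor wells for full effect; higher means more IMPase inhibition seen as more IP1 and lower FRET ratio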
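Carbachol-driven Gq signalling in CHO-M1 cells (2000/well) generates IP1. Compounds that block IMPase raise IP1 and so reduce the FRET signal from Eu-anti-IP1 and d2-IP1 after a 10 min room-temperature lysis.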
IMPase Li inh = membrane-permeable IMPase blocker, potentiated with lithium; CHO-M1 cells, IP1 TR-FRET (IP-One), carbachol + lithium; Potency, µM (series often up to 59.4 µM), for inactives: top-dose activity, negative = IMPase inhibition, actives largely listed as inhibitors; 210,000 tested, 0.35% active; AID 1457; active means well fitted curve in the direction sought with a large enough effect; inconclusive means small, poorly fitted or top-dose-only effect, or another doubt; inactive means no such curve, though single readings can be large; an effect the other way counts as inactive or inconclusive;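 further: IP1 builds up when IMPase is blocked and the TR-FRET signal falls; potency means the concentration at half of the fitted maximal effect; plate controls were basal vehicle for no effect and high inhibitor control for full effect; nearly all actives have a fitted effect of over 50% in size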
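Concentration–response in CHO-M1 cells, lithium-potentiated; 30 min at 37C. IP1 detected by competitive TR-FRET after 10 min lysis at RT. Hill-fitted AC50.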
NPSR antag = neuropeptide S receptor (human) antagonism, cAMP; CHO-NPSR cells, cAMP TR-FRET, antagonist mode; Q6W5P4; 220,000 tested, 1% active; Potency, µM (series often up to 38.3 µM), without a hit: top-dose activity change, negative = inhibition, actives largely listed as inhibitors; AID 1461; active means well fitted curve in the direction sought with a large enough effect; inconclusive means small, poorly fitted or top-dose-only effect, or another doubt; inactive means no such curve, though single readings can be large; an effect the other way counts as inactive or inconclusive; further: potency means the concentration at half of the fitted maximal effect; nearly all actives have a fitted effect of over 50% in size
ALDH1A1 inh = blocks purified human ALDH1A1 activity; P00352; Purified ALDH1A1, NADH fluorescence, propionaldehyde substrate; Potency, µM (top dose mostly 75.3 µM), for inactives: at the highest dose activity, negative = inhibition, most hits filed as inhibitors; 220,000 tested, 7.3% active;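 further: potency means the concentration at half of the fitted maximal effect; plate controls were no enzyme wells and a reference inhibitor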
Target sequence (P00352 whole entry, looked up): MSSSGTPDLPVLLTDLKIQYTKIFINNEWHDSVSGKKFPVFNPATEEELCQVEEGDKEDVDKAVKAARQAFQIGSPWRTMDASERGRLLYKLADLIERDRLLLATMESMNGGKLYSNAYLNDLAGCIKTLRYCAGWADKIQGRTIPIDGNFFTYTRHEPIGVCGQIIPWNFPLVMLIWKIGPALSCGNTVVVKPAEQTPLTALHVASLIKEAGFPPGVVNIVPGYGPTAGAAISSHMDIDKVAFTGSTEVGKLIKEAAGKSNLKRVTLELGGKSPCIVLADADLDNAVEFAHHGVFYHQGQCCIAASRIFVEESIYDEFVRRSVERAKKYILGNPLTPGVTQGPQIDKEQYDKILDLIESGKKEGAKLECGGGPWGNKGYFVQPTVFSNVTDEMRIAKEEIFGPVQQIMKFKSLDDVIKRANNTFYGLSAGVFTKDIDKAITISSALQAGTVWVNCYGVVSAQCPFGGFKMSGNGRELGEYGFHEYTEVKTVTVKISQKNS
HPGD inh = blocks human HPGD enzyme activity | P15428 | purified HPGD, NADH fluorescence kinetic, PGE2 substrate | Potency, µM, inactives show at the highest dose activity change, negative = inhibition, usual class: inhibitors | 150,000 tested, 4.3% active; further: potency means the concentration at half of the fitted maximal effect
Target sequence (P15428 whole entry, looked up): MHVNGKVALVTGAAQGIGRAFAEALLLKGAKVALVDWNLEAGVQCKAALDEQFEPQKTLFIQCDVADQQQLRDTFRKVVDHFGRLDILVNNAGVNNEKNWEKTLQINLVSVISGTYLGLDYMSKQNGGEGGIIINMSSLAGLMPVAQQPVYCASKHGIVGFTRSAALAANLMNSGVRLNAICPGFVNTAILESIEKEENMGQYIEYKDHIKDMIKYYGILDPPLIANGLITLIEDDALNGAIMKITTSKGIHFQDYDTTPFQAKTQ
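20 nM HPGD preincubated 15 min at room temperature with compound in 50 mM Tris-HCl pH 8, 0.01% Tween 20. Started with 1 mM NAD+ and 30 uM prostaglandin E2; NADH fluorescence (360/450 nm) read 5 times over 30-s intervals, last minus first.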
The depositor's hits bear a star; ? = inconclusive; . = not tested or not shown; [ ] = another dose, or the depositor's remark. Unless noted, the call rests on the fitted dose curve; in most records, active means well fitted inhibition curve with a large enough effect (not every such curve was filed as active); inconclusive means small, poorly fitted or top-dose-only effect, or another doubt; inactive means no such curve, though single readings can be large or run the other way. Unless noted, on the % scale 0 is the no-effect control and ±100 the full control effect.

SMILES	PNC assembly inh	IMPase inh	IMPase Li inh	NPSR antag	ALDH1A1 inh	HPGD inh
O=C1C(Nc2ccccc2)=C2CCCC=C2N1c1ccccc1	.	.	22%	-22%	13µM*	.
COCCn1c(C)cc(/C=C2/NC(=O)N(Cc3ccc(C)cc3)C2=O)c1C	.	.	.	-17%	.	.
CCC(C)n1c(=S)[nH]c2c(sc3ccc([N+](=O)[O-])cc32)c1=O (stereo not drawn)	-15	.	3%	-11%	0%	-4%
CCN1CCCC1CN=Cc1c(O)n(-c2ccccc2)c(=O)c2ccccc12 (stereo not drawn)	-92*	3	51%[38.3 µM]	-4%[46.1 µM]	?	-28%
O=C1c2cccc3c(Nc4ccccc4Cl)c([N+](=O)[O-])cc(c23)C(=O)N1CCO	-10	0	18%[38.3 µM]	-19%[46.1 µM]	-6%	1.4µM*
OC[C@@H]1[C@@H](c2ccc(Cl)cc2)C(c2ccccc2)=NN1c1ccccc1	.	.	22µM*	.	?	?
CS(=O)(=O)Nc1cccc(-c2nc(NCc3cccnc3)c3ccccc3n2)c1	.	.	1%	.	7%	-15%
c1cnc2c(OCc3cn4cccnc4n3)cccc2c1	40	0	15%[38.3 µM]	-1%[46.1 µM]	?	?
COc1ccc(C2CC(c3c(O)cc(C)oc3=O)=NCCS2)c(OC)c1 (stereo not drawn)	-114*	5	-7%[38.3 µM]	?	?	16µM*
Cc1ccc(NN2C(=O)C=C(c3ccc(Cl)cc3)C2=O)cc1	74	12	51%[38.3 µM]	7.9µM*	18%	-7%
N#Cc1c(-c2ccc(Cl)cc2)nc2n(c1=O)CCCS2	?	0	?	-8%[46.1 µM]	?	-25%
CCNc1ncc2nc(-c3cccs3)c(=O)n(Cc3cccc(OC)c3)c2n1	.	.	2µM*	.	?	.
CC(C)Cc1nc(NCCN2CCOCC2)c(C#N)c2c1COC(C)(C)C2	?	-8	25%[38.3 µM]	-23%[46.1 µM]	-1%	-3%
CC(=O)N1CCN(C2c3cccc4cccc(c34)C2NS(=O)(=O)c2ccccc2)CC1 (stereo not drawn)	61	16	10%[38.3 µM]	-9%[46.1 µM]	?	-3%
CCN(CC)c1nc(C#N)nc(N(CC)CC)n1	19	-2	19%[38.3 µM]	2%[46.1 µM]	-14%	-15%
CCOc1ccccc1C1C(C#N)=C(N)Oc2cc(C)n(C)c(=O)c21 (stereo not drawn)	-2	-2	4%	-10%[46.1 µM]	-3%	-2%
CC(=O)c1c(C)n(-c2ccccc2)c2ccc(O)cc12	6	16	31%[38.3 µM]	-14%[46.1 µM]	-3%	5µM*
CN1CCN(c2nc(-c3ccc4c(c3)OCO4)nc3ccccc23)CC1	.	.	10%	.	?	.
CCCC(=O)Nc1ccc(S(=O)(=O)N2CCCC2)cc1	-26	3	25%[38.3 µM]	-4%[46.1 µM]	8%	-4%
CN(C)c1ccc(N2C(=O)CSC2=S)cc1	-9	.	9%	-21%	2.2µM*	-16%
Cc1ccc(-c2cc(-c3ccccc3)nc(Cl)n2)cc1	72	4	0%[38.3 µM]	-27%[46.1 µM]	?	?
CCOc1ccccc1NC(=O)COC(=O)/C=C/c1ccc(OC)c(OC)c1	.	.	20%	-4%	?	.
O=C(c1cccnc1)N1N=C(C2CCCCC2)CC1(O)C(F)(F)F (stereo not drawn)	.	.	9%	11%	13µM*	.
COc1ccc(CC(=O)c2c(O)cc(O)cc2O)cc1OC	16	2	3%[38.3 µM]	-25%[46.1 µM]	-6%	32µM*
CC1=NNC(=O)C1CCC(=O)N/N=C/C(Br)=C/c1ccccc1 (stereo not drawn)	-115*	2	.	-11%[46.1 µM]	?	.
SMILES	PNC assembly inh	IMPase inh	IMPase Li inh	NPSR antag	ALDH1A1 inh	HPGD inh
CCOC(=O)C1=C(C)Nc2nc(=S)[nH]n2C1c1ccc(Cl)cc1 (stereo not drawn)	?	5	12%[38.3 µM]	-19%[46.1 µM]	?	11µM*
CCN1C(=O)c2ccccc2S(=O)c2ccc(C(=O)N3CCCCCC3)cc21 (stereo not drawn)	-20	6	25%[38.3 µM]	-12%[46.1 µM]	?	-14%
O=C(Nc1sc2c(c1C(=O)c1ccc(Cl)cc1)CCCC2)c1cccnc1	26	3[1.84 µM]	35%[38.3 µM]	-15%[46.1 µM]	20µM*	-18%
O=C(NCC1CCCO1)c1cc(C(=O)C2CCCCC2)c[nH]1 (stereo not drawn)	.	.	-7%	-1%	-1%	.
O=C(CCSc1nnc2scc(-c3ccccc3)n12)NCc1ccc2c(c1)OCO2	37	-11	36%[38.3 µM]	-23%[46.1 µM]	-5%	?
COc1ccc(C(=O)N/N=C/c2ccc(OC)c(CSc3ccccn3)c2)cc1	-7	.	4%	-3%	?	32µM*
CC(=O)c1sc(NC(=O)C(C)C)nc1C	29	?	11µM*	29%[46.1 µM]	6%	-5%
N#CC1=C(N)SC(N)=C(C#N)C1CCc1ccccc1	31	-6	8%[38.3 µM]	1%[46.1 µM]	?	14µM*
C#CC(=O)N(c1cc(OC)ccc1OC)C(C(=O)NC1CCCC1)c1cccs1 (stereo not drawn)	105	14	18%[38.3 µM]	10µM*	-8%	-12%
CCc1ccc(Nc2ncccc2C#N)cc1	36	2	-15%[38.3 µM]	9%[46.1 µM]	-11%	?
CC1CN(c2c(F)c(N)c3c(=O)c(C(=O)O)cn(C4CC4)c3c2F)CC(C)N1 (stereo not drawn)	.	.	16%	.	8%	-11%
COc1ccc(NC(=O)CCC(=O)c2ccc(-c3ccccc3)cc2)cc1	?	-15	32µM*	-6%[46.1 µM]	8%	0%
O=S(=O)(Nc1nc2ccc(S(=O)(=O)N3CCCCC3)cc2s1)c1ccccc1	3	11	36%[38.3 µM]	-12%[46.1 µM]	0.35µM*	8.9µM*
Cc1cc(C)nc(SCC(=O)Nc2ncc3c(n2)CC(C)(C)CC3=O)n1	15	-9	0%[38.3 µM]	-13%[46.1 µM]	?	-10%
O=C1CC(C(=O)Nc2ccc(Cl)cc2[N+](=O)[O-])C2(CCCCC2)O1 (stereo not drawn)	-84*	.	-2%	14%	2%	-4%
O=C(COc1ccccc1)NCCSCc1ccc(Cl)cc1	-14	.	4%	-2%	-1%	-9%
CC1CCCN(S(=O)(=O)c2ccc3c(c2)CCN3C(=O)C2CCC2)C1 (stereo not drawn)	?	23	12%[38.3 µM]	-18%[46.1 µM]	-5%	-9%
Cc1sc2nc(CSc3nnnn3-c3ccc(Cl)cc3)[nH]c(=O)c2c1C	-16	-3	11%	-15%	?	-15%
CCOC(=O)Cc1cc(=O)n2[nH]c(-c3ccc(Cl)cc3)cc2n1	?	1	-1%[38.3 µM]	-10%[46.1 µM]	?	-21%
O=C(CSc1nc(C2CCCCC2)nc2ccccc12)NCc1ccco1	.	.	3%	-52%	-6%	.
CCCc1nc2oc3c(OC)ncnc3c2c2c1COC(C)(C)C2	-29	?	34%[38.3 µM]	-9%[46.1 µM]	0.89µM*	-15%
Cc1ccc(C(C#N)c2ccc(Cl)nn2)cc1 (stereo not drawn)	.	.	6%	-4%	8.9µM*	.
O=[N+]([O-])c1cccc2ccc(/C=C/c3cccc(Br)c3)nc12	17	7	-8%	-30%	1%	-26%
O=C(CN1CCCC1)Nc1c2c(cc3c1CCC3)CCC2	48	.	16%	19%	?	-14%
